# Data: PubChem BioAssay
# Activity calls are given as the source filed them. Unless noted, the rule behind the calls is not given here.
# Tests used:
# [1] = system: Wnt5a (protein binding on small-molecule microarray); assay: Wnt5a binders on small-molecule microarray, primary screen, biophysical, 635/667 nm fluorescence (AID 1142); conditions: 635 nm fluorescence, higher = more signal;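 note: fluorescence read at 667 nm with signal to noise per printed feature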
# [2] = cell viability in Huh7 cells, primary screen, cytotoxicity control for HCV replication inhibitor project, CellTiter-Glo luminescence, basal, 48 h (AID 1143); conditions: Huh7 HCV replicon, higher = more signal, called active from +8 up or from −8 down;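 note: Huh7 hepatoma cells carrying a hepatitis C replication reporter with no stimulus; test concentration not given here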
# [3] = P. aeruginosa biofilm formation inhibitors, primary screen, PAO1 strain, BacTiter-Glo luminescence, LB-PBS (AID 1144); conditions: 12 h, higher = more signal
# [4] = CREB reporter modulators without forskolin, primary screen, cell-based, PC12, CRE-LacZ reporter, unstimulated (AID 1145); conditions: no forskolin, luminescence, 4.5 h, higher = more signal, called active from +8 up or from −8 down
# [5] = CREB reporter modulators under forskolin, primary screen, cell-based, PC12, CRE-LacZ reporter, forskolin-stimulated (AID 1146); conditions: luminescence, 4.5 h, higher = more signal, called active from +8 up or from −8 down;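 note: PC12 cells with 6xCRE LacZ reporter stimulated by forskolin 10 µM; beta-galactosidase reporter signal reflecting CREB driven transcription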
# [6] = molecular target: Streptavidin (Streptomyces avidinii) (UniProt P22629); assay: streptavidin binders on small-molecule microarray, primary screen, artefact control for SMM compound annotation, biophysical, 635/667 nm fluorescence (AID 1147); conditions: streptavidin binding, higher = more signal;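 note: signal reflects streptavidin binding to arrayed compounds as a control protein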
# [7] = small-molecule binders of probe aInhba, primary screen, biochemical, small-molecule microarray, 635/667 nm fluorescence (AID 1148); conditions: higher = more signal;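 note: score merges 667nm spot fluorescence with signal-to-noise for antibody binding to printed compounds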
# Torsin-1A (Homo sapiens) [8] = molecular target: Torsin-1A (Homo sapiens) (UniProt O14656); assay: torsin A binders from cell lysate, primary screen, small-molecule microarray, wild-type, 635/667 nm (AID 1149); conditions: COS7 hTOR1A-WT lysate, 635 nm fluorescence, higher = more signal
# Torsin-1A (Homo sapiens) [9] = molecular target: Torsin-1A (Homo sapiens) (UniProt O14656); assay: small-molecule binders of mutant TOR1A in lysate, primary screen, cell lysate, small-molecule microarray, COS7 lysate, 635/667 nm fluorescence (AID 1150); conditions: COS7 hTOR1A mutant lysate, 635 nm fluorescence, higher = more signal;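 note: score pools 667 nm emission and signal to noise measuring lysate protein binding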
# [10] = system: Sonic hedgehog protein (Shh); assay: small-molecule binders of Shh protein, primary screen, biochemical, small-molecule microarray, 635/667 nm fluorescence (AID 1151); conditions: small-molecule microarray binding, 635 nm fluorescence; higher = more signal;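 note: Shh protein binding to compounds spotted on small-molecule microarray slides; score combines spot fluorescence intensity with signal-to-noise across triplicate slides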
# Chain of Streptavidin (Streptomyces avidinii) (P22629 whole entry, looked up): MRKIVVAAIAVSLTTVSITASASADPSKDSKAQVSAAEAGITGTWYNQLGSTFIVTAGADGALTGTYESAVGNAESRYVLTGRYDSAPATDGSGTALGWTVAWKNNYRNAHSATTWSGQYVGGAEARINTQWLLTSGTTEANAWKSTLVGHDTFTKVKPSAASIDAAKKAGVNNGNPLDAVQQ
# Chain of Torsin-1A (Homo sapiens) (O14656 whole entry, looked up): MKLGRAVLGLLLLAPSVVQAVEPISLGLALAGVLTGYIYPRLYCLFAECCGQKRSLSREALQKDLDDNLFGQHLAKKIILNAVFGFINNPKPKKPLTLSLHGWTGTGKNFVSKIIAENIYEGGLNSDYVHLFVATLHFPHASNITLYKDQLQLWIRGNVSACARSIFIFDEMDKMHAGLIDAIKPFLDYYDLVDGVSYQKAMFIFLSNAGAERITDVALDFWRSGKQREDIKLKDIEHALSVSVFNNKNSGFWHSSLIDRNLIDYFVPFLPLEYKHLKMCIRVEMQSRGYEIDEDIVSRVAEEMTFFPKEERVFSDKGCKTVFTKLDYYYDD
SMILES,composite z-score [1],z-score [2],z-score [3],z-score [4],z-score [5],composite z-score [6],composite z-score [7],composite z-score (Torsin-1A (Homo sapiens) [8]),composite z-score (Torsin-1A (Homo sapiens) [9]),composite z-score [10]
O=C1OCC=C[C@H]2OC34C=CCN(c5ccc6ccccc6c5)C(=O)[C@H]3N(CCCO)C(=O)[C@@H]4[C@@H]12 (stereo not given in full),-0.701,-2.14 (inactive),0.179 (inactive),0.337 (inactive),0.27 (inactive),-0.835,-0.0675,-1.69,-1.38,-0.372
C=CCOC(=O)[C@H]1[C@@H]2C(=O)O[C@@H](c3ccccc3)[C@@H](c3ccccc3)N2[C@@H](c2ccc(OCCOC(=O)[C@@H]3C[C@@H]4C(=O)N5CCC[C@H]5C(=O)N4[C@@H]3c3ccc(O)cc3)cc2)[C@]12C(=O)Nc1ccccc12,1.06,-0.496 (inactive),-0.506 (inactive),0.0124 (inactive),-0.72 (inactive),-0.244,-0.0963,0.529,0.853,1.23
CC(C)CNC(=O)[C@@]1(c2ccc([N+](=O)[O-])cc2)CC(=O)N(CC23CC4CC(CC(C4)C2)C3)[C@@H]1c1ccc(CO)cc1I,0.777,-4.95 (inactive),-0.266 (inactive),0.145 (inactive),1.07 (inactive),0.574,0.11,0.283,0.578,2.02
Cc1ccc(S[C@]2(C(=O)NCC(C)C)CC(=O)N(Cc3ccccc3)[C@@H]2c2ccc(CO)cc2I)cc1,0.185,-2.48 (inactive),0.229 (inactive),0.856 (inactive),1.27 (inactive),0.176,0.0422,0.298,0.835,2.21
C=CCOC(=O)[C@H]1[C@@H]2C(=O)O[C@@H](c3ccccc3)[C@@H](c3ccccc3)N2[C@@H](c2ccc(OCCOC(=O)[C@@H]3C[C@@H]4C(=O)NCC(=O)N4[C@@H]3c3ccc(O)cc3)cc2)[C@]12C(=O)Nc1ccccc12,0.773,-0.987 (inactive),-0.759 (inactive),0.0205 (inactive),-0.979 (inactive),-0.0156,-0.0221,0.342,0.767,2.28
CCCCCN1CC=CC23O[C@@H]4/C=C\CCC(C)OC(=O)C4[C@H]2C(=O)N(CCCCCO)[C@@H]3C1=O (stereo not given in full),-1.01,0.292 (inactive),-1.35 (inactive),-0.492 (inactive),0.069 (inactive),-1.33,-0.182,-0.798,0.815,-0.0084
